# Sampled rows, rich in hits. Any-hit rate of the full collection: about 15%.
# TDP1 cell noCPT = qHTS for Inhibitors of human tyrosyl-DNA phosphodiesterase 1 (TDP1): qHTS in cells in absence of CPT; DT40 Tdp1-/- hTDP1 cells, no CPT, ATP luminescence, 48 h; Potency, µM (doses to about 46.2 µM), inactives show at the highest dose activity change, negative = growth inhibition, hits mostly inhibitors; 15% of 420,000 active; AID 686978, 2013; further: nearly all actives have a fitted effect of over 55% in size
#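 Growth kinetics read by CellTiter-Glo luminescence after ≥48 hr at 37 °C. Cells: DT40 Tdp1-/- stably carrying human TDP1, 400 per well, compound exposure in the absence of CPT (DMSO vehicle).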
# RORg inh = qHTS for inhibitors of ROR gamma transcriptional activity. Nuclear receptor ROR-gamma (Mus musculus), P51450. Drosophila S2 Gal4-RORgamma UAS-luciferase reporter, 20 h. Potency, µM (top dose mostly 53.6 µM), for the others: top-dose activity change, negative = inhibition, actives largely listed as inhibitors. 5.4% of 310,000 active; further: nearly all actives have a fitted effect of over 60% in size
# Target sequence (P51450 whole entry, looked up, the tested form may be a part): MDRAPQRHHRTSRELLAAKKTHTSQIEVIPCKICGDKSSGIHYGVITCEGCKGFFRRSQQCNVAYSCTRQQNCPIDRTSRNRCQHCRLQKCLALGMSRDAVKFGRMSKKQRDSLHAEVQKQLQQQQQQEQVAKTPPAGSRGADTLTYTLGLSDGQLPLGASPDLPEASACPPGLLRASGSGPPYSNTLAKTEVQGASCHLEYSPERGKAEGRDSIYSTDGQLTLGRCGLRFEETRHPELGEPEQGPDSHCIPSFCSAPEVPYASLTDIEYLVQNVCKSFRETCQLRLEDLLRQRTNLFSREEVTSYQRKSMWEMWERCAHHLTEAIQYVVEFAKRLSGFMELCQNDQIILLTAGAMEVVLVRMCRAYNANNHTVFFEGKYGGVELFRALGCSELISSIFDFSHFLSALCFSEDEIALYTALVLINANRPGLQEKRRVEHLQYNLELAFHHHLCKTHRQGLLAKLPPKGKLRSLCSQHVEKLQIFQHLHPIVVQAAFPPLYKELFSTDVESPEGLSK
#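 Drosophila S2 cells stably expressing Gal4-DBD/mouse RORγ fusion under metallothionein promoter plus UAS-luciferase; compound 1 h, then 700 uM CuSO4 induction for 20 h at ambient temperature; inhibition read as reduced luminescence.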
# TDP1 cell CPT = qHTS for Inhibitors of human tyrosyl-DNA phosphodiesterase 1 (TDP1): qHTS in cells in presence of CPT; 12% of 420,000 active; Potency, µM (top dose mostly 46.2 µM), inactives show at the highest dose activity change, negative = growth inhibition, hits mostly inhibitors; AID 686979, 2013; chicken DT40 Tdp1-/-;hTDP1 cells + 20 nM CPT, ATP luminescence, 48 h; further: nearly all actives have a fitted effect of over 55% in size
#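 Chicken DT40 Tdp1-/- cells complemented with human TDP1, 400 cells/well, exposed to compounds plus 20 nM camptothecin for at least 48 h at 37 C; viability read as ATP content by CellTiter-Glo luminescence.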
# 12-LOX inh = Primary qHTS assay for inhibitors of human arachidonate 12S-lipoxygenase (ALOX12): Round 2 | Potency, µM (titrated, usually from 108 µM), for inactives: at the top dose activity change, negative = inhibition, actives largely listed as inhibitors | 1.1% of 580,000 active | Polyunsaturated fatty acid lipoxygenase ALOX12 (Homo sapiens), P18054 | purified 12hLO, xylenol orange hydroperoxide absorbance | AID 1671190, 2021
#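 Purified human 12hLO (150 nM final) in 25 mM Hepes, 0.01% Triton X-100, pH 7.0 was preincubated 15 min at room temperature with compound. Then 40 uM arachidonic acid was added, 30 min. Hydroperoxide was read by Fe-XO absorbance ratio 573/405 nm.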
# VP16 counter = VP16 counterscreen qHTS for inhibitors of ROR gamma transcriptional activity; Drosophila S2 Gal4-VP16 UAS-luciferase, luminescence, 20 h; Potency, µM (doses to about 53.6 µM), for inactives: at the highest dose activity, negative = inhibition, usual class: inhibitors; 3.5% of 310,000 active; AID 2546, 2010;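 further: Gal4-VP16 expression switched on by copper sulfate through the metallothionein promoter; nearly all actives have a fitted effect of over 50% in size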
# ELG1 DNA repair = qHTS screen for small molecules that inhibit ELG1-dependent DNA repair in human embryonic kidney (HEK293T) cells expressing luciferase-tagged ELG1. HEK293T ELG1-luciferase reporter, luminescence, 16 h; DNA damage induced by 5-fluorouridine. 2.3% of 330,000 active. Potency, µM (doses to about 46.1 µM), for the others: at the highest dose activity change, negative = inhibition, actives largely listed as inhibitors; further: nearly all actives have a fitted effect of over 55% in size
#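 In this reporter screen, reduction of luminescence relative to DMSO vehicle indicated activity. Compounds and 5-fluorouridine were added together to 2,000 cells per well, incubated for 16 hr at 37 °C, then developed with ONE-Glo.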
# The depositor's hits bear a star; ? = inconclusive; . = no result shown; [ ] = another dose, or the depositor's remark. The call rests on the fitted dose curve; in most records, active means well fitted curve in the direction sought with a large enough effect; inconclusive means small, poorly fitted or top-dose-only effect, or another doubt; inactive means no such curve, though single readings can be large; an effect the other way counts as inactive or inconclusive. On the % scale 0 is the no-effect control and ±100 the full control effect; potency means the concentration at half of the fitted maximal effect.
SMILES,TDP1 cell noCPT,RORg inh,TDP1 cell CPT,12-LOX inh,VP16 counter,ELG1 DNA repair
Cc1c(O)cc(C(=O)/C=C/c2ccccc2)cc1Cl,.,.,.,-12%,.,.
CCCCC(=O)NC(=S)NNC(=O)c1ccc(OC)cc1,3.3µM*,-23%,4.6µM*,?,2%,?
CC(C)CCNc1ncnc2c1cnn2Cc1ccccc1Cl,?,22%,29µM*,4%,17%,?
COc1ccc(OC)c(CCNC(=O)c2ccc(CS(=O)(=O)c3ccc(Br)cc3)o2)c1,?,11%,21µM*,0%,-3%,?
O=C(NCc1cccc(Cl)c1)c1ccc(NC(=O)N2CC3CCCN3c3ccccc32)cc1 (centres undefined),13µM*,.,23µM*,?,.,.
Cn1c(=O)n(C)c2cc(NC(=O)CSc3nnc(-c4ccccc4O)n3-c3ccccc3)ccc21,?,3%,18µM*,17%,17%,-10%
Cc1[nH]c2ccccc2c1C(=O)C(C)Sc1nc2ccccc2c(=O)n1Cc1cccnc1 (centres undefined),11µM*,.,7.9µM*,.,.,.
CCN(C(=O)CCc1nc(-c2ccc(C)cc2)no1)c1cc(C)ccc1C,23µM*,.,18µM*,-25%,.,.
COc1ccc(CN2C[C@@H](F)[C@@H](OCc3nc4ccc(C)cc4[nH]3)C2)cc1,.,.,.,24%[176 µM],.,.
O=C(CSc1nc(-c2ccco2)cc(C(F)(F)F)n1)N1CCCCCC1,.,.,.,34%,.,.
O=C(NCC(c1cccnc1)N1CCOCC1)C(=O)Nc1ccc(Cl)cc1 (centres undefined),?,.,?,-13%,.,.
COc1ccc(CCC(=O)N2Cc3ccccc3OC3(CCN(C)CC3)C2)cc1,.,.,.,10%,.,.
CN(Cc1cccc(F)c1)C(=O)c1ccc(S(=O)(=O)N2CCOCC2)cc1,-11%,.,0%,188%,.,8%
CC(OC(=O)c1ccc2c(c1)NC(=O)CS2)C(=O)NC1CCCC1 (centres undefined),.,.,.,0%,.,.
Cc1cccc(N2CCN(C(=O)c3c(-c4ccccc4)noc3C)CC2)c1C,1.5µM*,1%,2.9µM*,-2%,0%,?
CCOc1ccc(N(C)C(=O)C2CCN(S(=O)(=O)c3c(C)noc3/C=C/c3ccc(C)cc3)CC2)cc1,5.8µM*,.,4.1µM*,-28%,.,.
CCc1ncc(C(=O)N(C)C2CCN(Cc3ccccc3)C2)cn1 (centres undefined),.,.,.,10%,.,.
CN(C)S(=O)(=O)N1CCCC(c2nnc(CN3CCCCC3)n2C)C1 (centres undefined),.,.,.,-26%,.,.
CN(C1CCOCC1)C1CCN(S(=O)(=O)c2ccccc2)CC1,.,.,.,11%,.,.
O=C(c1ccc(F)c(Cl)c1)N1CCC2(CC1)CN(C1CCC1)CC2CO (centres undefined),.,.,.,93%,.,.
CC1=NOC2(C1)N(C)c1ccccc1C2(C)C (centres undefined),-2%,1%,-5%,-2%,-9%,-10%
COc1ccc(NC(=S)N2CCN(CCN3C(=O)c4cccc5cccc(c45)C3=O)CC2)cc1,?,2%,-13%,35%,-6%,-4%
CCn1c(NCc2ccc(OC)c(OC)c2)nc2ccccc21,9.2µM*,.,?,-5%,.,.
Cc1ccc2nc(-c3ccc(C)c(NC(=O)c4ccc([N+](=O)[O-])cc4)c3)oc2c1,.,.,.,7%,.,.
CCCc1c(-c2ccccc2)ncn1Cc1ccccc1OC,5.8µM*,.,7.3µM*,-34%,.,.
SMILES,TDP1 cell noCPT,RORg inh,TDP1 cell CPT,12-LOX inh,VP16 counter,ELG1 DNA repair
CCOC(=O)c1c(C)[nH]c2cc(Br)c(OC)cc12,-22%,0%,-1%,-25%,?,26%
Cc1cc(SCC(=O)NC(=O)NCc2ccco2)nc2c(C)cccc12,29µM*,3%,?,22µM*,?,?
CCOc1ccc(S(=O)(=O)Nc2cc(SCC(=O)O)c(O)c3ccccc23)cc1,4.6µM*,10µM*,3.7µM*,?,?,?
C=C(C)C1CC=C(C)/C(=N/NC(=O)c2ccc(NC(=O)c3cccc(C)c3)cc2)C1 (centres undefined),18µM*,19%,?,10%,1%,?
CCOC(=O)c1sc(NC(=O)c2ccc(S(=O)(=O)N(CC)CC)cc2)nc1C,-25%,?,-7%,34%,-27%,?
C/C(=N\NC(=O)c1ccccc1)c1ccc(N2CCOCC2)cc1,-2%,-1%,5%,21%,4%,?
CCSc1nnc(NC(=O)CSc2nc3c(c(=O)n2C)SC(C)C3)s1 (centres undefined),11µM*,-19%[0.365 µM],15µM*,-18%,.,?
CCc1nnc(NC(=O)CSc2nc3c(c(=O)n2C)SC(C)C3)s1 (centres undefined),21µM*,9%,?,6%[57.4 µM],-9%,10%
O=C(N/N=C/c1ccccn1)c1ccc(Cl)cc1,12µM*,1.4µM*,12µM*,485%,2.5µM*,?
COc1ccc(Cl)cc1C(=O)Nc1cccc2ncccc12,-14%,-8%,1%,0%,1%,-12%
Cc1ccc(-c2cc(C(=O)N3CCN(c4ncccn4)CC3)c3ccccc3n2)cc1,16µM*,?,?,?,?,?
CN(CCCC(=O)N1CCc2ccccc2C1)S(=O)(=O)c1ccc(F)cc1,.,.,.,4%,.,.
Cc1ccccc1Cn1c(=N)n(CC(=O)c2ccc([N+](=O)[O-])cc2)c2ccccc21,5.2µM*,-21%,4.1µM*,?,-2%,-2%
COc1ccc(C(C(=O)NC2CCCCC2)N(C(=O)CCl)c2ccc(Cl)cc2)cc1 (centres undefined),-105%,?,1µM*,.,?,?
Cc1cc(C)n(CC(C)NCc2cn[nH]c2-c2ccc(C)c(C)c2)n1 (centres undefined),-29%,-4%,-23%,0%,-11%,-1%
Cc1cc(NC(=O)CSc2nc3c(C)ccc(C)c3cc2C#N)no1,-19%,-20%,?,-10%,-9%,0%
Cc1noc(C)c1-c1ccc2ncnc(NC3CCNCC3)c2c1,?,-9%,?,?,17%,.
Cc1ccccc1OCC1Cn2c(nc3c2c(=O)[nH]c(=O)n3C)O1 (centres undefined),?,-13%,?,?,8%,-18%
CN(C)c1ccc(NC(=O)Cn2c(SCc3ccccc3F)nc3cccnc32)cc1,?,.,?,-17%,.,.

# Bioassay records as filed in PubChem.
